14-3-3 Bad PPI: inhibitors of 14-3-3 zeta/Bad binding, primary screen, biochemical, TR-FRET, bovine 14-3-3 zeta | inhibition, % at 21.7 µM | actives 0.71% (n = 220,000) | TR-FRET 14-3-3zeta/Dy647-pBad peptide displacement, 1 h;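 active = inhibition above about 70%, limit read from the data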;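 also: 0% = full 14-3-3 plus peptide FRET controls and 100% = background without 14-3-3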
Target sequence (P63103 whole entry, looked up): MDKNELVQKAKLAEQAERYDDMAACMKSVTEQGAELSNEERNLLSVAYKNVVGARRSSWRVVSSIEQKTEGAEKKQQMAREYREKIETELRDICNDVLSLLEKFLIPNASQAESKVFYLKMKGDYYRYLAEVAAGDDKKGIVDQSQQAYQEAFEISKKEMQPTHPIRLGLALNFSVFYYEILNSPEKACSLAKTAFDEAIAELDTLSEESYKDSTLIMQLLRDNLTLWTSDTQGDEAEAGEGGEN
Mcl1 Bid PPI: Mcl-1/Bid binding inhibitors, primary screen, biochemical, TR-FRET, 1536-well | AID 1021, 2008 | TR-FRET Mcl-1/Bid-Dy647 peptide binding | inhibition, % at 21.7 µM | actives 0.97% (n = 220,000);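 active = compounds that cut the binding signal by more than half at the single screening dose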;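 also: His-tagged Mcl-1 with europium anti-His antibody binding Bid BH3 peptide; 0% = Mcl-1 plus peptide wells and 100% = peptide-only wells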
Target sequence (Q07820 whole entry, looked up): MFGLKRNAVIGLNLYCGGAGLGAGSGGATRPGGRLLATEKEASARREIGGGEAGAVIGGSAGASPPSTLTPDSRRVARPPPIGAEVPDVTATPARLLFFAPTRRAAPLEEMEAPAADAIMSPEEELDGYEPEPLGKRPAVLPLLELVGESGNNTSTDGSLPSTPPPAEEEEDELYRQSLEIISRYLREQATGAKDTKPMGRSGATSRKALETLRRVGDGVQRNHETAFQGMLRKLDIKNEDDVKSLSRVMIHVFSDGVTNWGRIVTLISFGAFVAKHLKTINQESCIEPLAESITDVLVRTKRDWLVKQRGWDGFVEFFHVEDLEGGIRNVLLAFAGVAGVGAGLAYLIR
MCL1 BIM primary: inhibitors of MCL1 binding to BIM-BH3, primary screen, biochemical, fluorescence polarization; AID 2057, 2009; Induced myeloid leukemia cell differentiation protein Mcl-1 (Homo sapiens), Q07820; actives 0.68% (n = 320,000); inhibition, % at 10.9 µM; GST-MCL1 / FITC-Bim-BH3 fluorescence polarization;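 active = inhibition above the mean inhibition of all tested compounds plus 3 SD, set per campaign, cut at about 40% in these data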;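 also: 0% = DMSO wells and 100% = unlabeled Bim-BH3 peptide control; higher means more loss of mP so more displacement of Bim peptide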
Mcl-1 Bim block: inhibitors of Bim peptide binding to Mcl-1, primary screen, biochemical, bead-based flow cytometry, multiplex | Induced myeloid leukemia cell differentiation protein Mcl-1 (Homo sapiens), Q07820 | Bim peptide-Mcl-1 binding | inhibition, % at 10 µM | actives 0.1% (n = 190,000); in the data active = inhibition above about 40%;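 also: 0% = no compound tracer wells and 100% = peptide blocker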
eIF4E-4G inh: eIF4E–eIF4G protein interaction inhibitors, primary screen, biochemical, uHTS, TR-FRET, eIF4GI fragment; TR-FRET eIF4E-eIF4GI(517-606) binding, 2 h; AID 782, 2007; actives 0.37% (n = 220,000); Eukaryotic translation initiation factor 4E (Mus musculus) + Eukaryotic translation …; inhibition, % at 21.7 µM;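 active = inhibition above about 30%, limit read from the data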;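 also: 0% = full FRET control wells and 100% = background wells lacking eIF4GI fragment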
Mcl1 Noxa PPI: Mcl-1/Noxa binding inhibitors, primary screen, biochemical, TR-FRET, 1536-well; Induced myeloid leukemia cell differentiation protein Mcl-1 (Homo sapiens), Q07820; TR-FRET Mcl-1/Noxa peptide binding, 2 h; inhibition, % at 21.7 µM; actives 1.5% (n = 220,000);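 active = compounds that cut the protein-peptide binding signal by more than 50% relative to plate controls in a single-dose test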;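 also: His-tagged Mcl-1 with rhodamine Noxa BH3 peptide and terbium anti-His antibody; 0% = Mcl-1 plus Noxa peptide wells and 100% = peptide-only wells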
* hit, by the source's call; · = not tested or not shown; [ ] = dose if it differs, or a comment. Shown are actives, neighbours in structure and some others; about 2.6% of the full set was active somewhere.

SMILES	14-3-3 Bad PPI	Mcl1 Bid PPI	MCL1 BIM primary	Mcl-1 Bim block	eIF4E-4G inh	Mcl1 Noxa PPI
COc1ccc(-c2nc3oc4cc(OC)ccc4c(=O)c3c(=O)n2Cc2ccco2)cc1	-3.6	27.6	6.0	-5.0	8.0	51.5*
N#Cc1ccc(OCC(=O)N2CCN(c3ccc(C(F)(F)F)cn3)CC2)cc1	·	·	-16.1	·	·	·
Cc1cccnc1NC(=O)NC(=O)c1ccc(C(C)(C)C)s1	-2.7	-5.1	0.8	·	-10.4	6.5
O=C(Cc1sc(-c2ccccc2Cl)nc1-c1ccccc1)Nc1ccccc1	-16.0	83.5*	1.4	6.0	-4.5	-29.0
O=S(=O)(c1ccc2c(c1)CCCN2)N1CCCC1	·	·	10.9	·	·	·
CCCCOc1ccc(-c2nc(-c3cccnc3)no2)cc1	160.4*[fluorescence artefact?]	8.3	-1.1	0.0	-16.1	-2.5
Cc1ccc2cc3c(N)c(C(=O)Nc4c(C)[nH]c(=O)[nH]c4=O)sc3nc2c1	-9.0	-32.3	3.0	-2.0	-4.2	65.9*
C#CCn1c(=NC(=O)CN2C(=O)CCC2=O)sc2cc(S(N)(=O)=O)ccc21	-13.0	-13.5	7.4	-5.0	1.8	26.2
Cc1csc(SCC(=O)Nc2ccccn2)n1	6.3	-23.4	4.5	-1.0	-0.5	-3.7
O=C(O)CCCN1C(=O)/C(=C\c2ccccc2OCc2ccccc2)SC1=S	·	·	10.0	·	·	·
O=C(NCc1cccnc1)C1CC(c2ccccc2Cl)=NO1 (configuration not stated)	·	·	2.4	·	·	·
COC(=O)c1ccc(OCCCCN2CC(C)OC(C)C2)cc1 (configuration not stated)	25.6	52.5*	-10.9	-1.0	3.6	32.0
CNNC(=O)C(=O)NNS(=O)(=O)c1ccccc1	-7.4	85.7*	3.2	-1.0	4.8	-3.4
Cc1c(C)n(C)c2ccc(C(=O)NCCCN3CCCC3)cc12	·	·	4.6	·	·	·
CN1C(=O)/C(=C/c2coc3ccc(O)cc3c2=O)SC1=S	18.9	-5.3	-12.2	·	-0.2	53.8*
CCCCC1=CC2=C(c3ccco3)C(=O)C(C)(OC(=O)c3ccc(OC)cc3)C(=O)C2=CN1CC1CC1 (configuration not stated)	-10.5	-136.8	12.5	·	-6.0	21.8
O=C(CSc1ccc2nnc(CCNS(=O)(=O)c3ccccc3)n2n1)Nc1nc2ccccc2s1	22.8	-15.3	1.5	-2.0	-7.3	14.2
CN(CC(=O)Nc1ccc(Cl)cc1)C(=O)CCc1nc2sc3c(c2c(=O)[nH]1)CCCC3	·	·	-11.7	·	·	·
Cc1nn(CCC(=O)O)c2nc(-c3cccnc3)cc(C(F)(F)F)c12	72.9*	45.2	-4.8	0.0	10.8	24.6
CC(/C=C/c1ccco1)=N\NC(=O)c1cc(C)[nH]n1	8.9	-5.3	18.5	-3.0	3.6	77.8*
CC(C)N1C(=O)/C(=C\c2nc3ccccc3c(=O)n2-c2ccccc2)c2ccccc21	21.2	11.4	-1.7	15.0	-2.1	19.9
CCC(C)(C)n1nnnc1C(c1ccc(O)c(OC)c1)N1CCc2ccccc2C1 (configuration not stated)	82.2*	26.3	9.3	-4.0	5.1	82.0*
CCN(c1ccccc1)S(=O)(=O)c1ccc(Cl)c(NC(=O)CN(C)C2CCN(C)CC2)c1	90.3*	36.7	-3.9	·	0.7	38.1
O=C(Nc1nc(-c2ccccn2)cs1)c1ccc(Cl)s1	1.8	-51.1	10.3	0.0	4.9	-81.8
COc1ccc(C2Nc3ccccc3NC3=C2C(=O)CC(C)(C)C3)cc1 (configuration not stated)	·	·	4.7	·	·	·
SMILES	14-3-3 Bad PPI	Mcl1 Bid PPI	MCL1 BIM primary	Mcl-1 Bim block	eIF4E-4G inh	Mcl1 Noxa PPI
C/C(CC(=O)NC1CCCC1)=N\NC(=O)C1CCCCC1	97.0*	-0.1	·	1.0	-0.1	11.1
CCOC(=O)C1CCN(CC(=O)N2CCc3ccccc32)CC1	·	·	5.2	·	·	·
C=CCOc1ccc(CNCC2CCCO2)cc1 (configuration not stated)	·	·	8.8	·	·	·
O=C(Nc1nnc(-c2ccco2)s1)C1CC1	-11.7	77.3*	8.8	-4.0	4.2	7.4
O=C(O)/C=C/c1ccc([N+](=O)[O-])o1	30.0	-5.5	12.2	1.0	16.5	19.2
Nc1nc(C2C(=O)CCCC2=O)cs1	70.6*	-30.0	9.1	0.0	-3.4	13.3
N#CCCSc1ccccc1NC(=O)c1ccc(S(=O)(=O)N2CCCC2)cc1	10.0	-13.9	·	-3.0	2.4	27.6
CCOc1cccc(C(=O)Nc2ccc3ccccc3c2)c1	·	·	8.7	·	·	·
Cc1ccc(CNc2oc(C)nc2C#N)cc1	88.6*	-31.7	1.4	-6.0	1.9	-0.5
COc1cc(C(=O)NC2CCN(CC(=O)Nc3cccc(C)c3C)CC2)cc(OC)c1OC	·	·	-3.3	·	·	·
COc1ccc(C(=O)Nc2c(Cl)cc(Cl)cc2C(=O)N2CCOCC2)cc1	-3.3	-22.6	3.4	37.0	-0.2	3.2
CC(=O)Nc1ccc(S(=O)(=O)NCc2ccccn2)cc1	5.8	91.0*	-2.6	0.0	8.6	4.0
Cc1ccc(C(C)C)c(OCc2ccc(C(=O)N/N=C/c3ccc(O)c(O)c3)cc2)c1	-12.9	-9.7	-1.0	0.0	3.8	45.8
COc1cc(/C=N/N(C)c2ccccc2)ccc1O	11.6	-36.1	2.8	0.0	6.6	56.2*
O=C1NC2=C(C(=O)CCC2)C(c2ccccc2[N+](=O)[O-])N1 (configuration not stated)	·	·	51.3*	·	·	·

Compound activity (PubChem)
